Results taken from the supplement of paper PMC10849652.
Of roughly 8,800 targets only a part is listed; those with a hit were picked by preference. About 0.5% of all pairs of compound and target were hits.

Legend:
Test in all cases: log2 fold change, soluble protein after heating vs DMSO (PISA); higher = thermal stabilisation; K562 lysate, 10 uM; active = over 0.2 and 3.5 SD of the protein, either way, in both replicates (recomputed)
alvocidib = compound: CN1CC[C@H](c2c(O)cc(O)c3c(=O)cc(-c4ccccc4Cl)oc23)[C@H](O)C1 [alvocidib]
How it was run: (§1)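 Quantification was by TMTpro 16plex LC-MS/MS with equalised channel sums, applied to the supernatant after 21,000xg for 90 min. Samples were crude K562 extract at 1 mg/mL protein in PBS pH 7.4 with 1 mM MgCl2, treated with 10 μM compound for 30 min, heated for 3 min across 48°C-58°C, pooled and brought to 0.5% NP-40 at 4°C. Values are log-two fold changes in thermal stability relative to solvent controls, from duplicates.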

Tubastatin A = compound: CN1CCc2c(c3ccccc3n2Cc2ccc(C(=O)NO)cc2)C1 [Tubastatin A]
How it was run: as §1

[1] = compound: CNC(=O)C1=CC=CC=C1NC2=NC(=NC=C2Cl)NC3=C(C=C(C=C3)N4CCOCC4)OC
How it was run: as §1

defactinib = compound: CNC(=O)c1ccc(Nc2ncc(C(F)(F)F)c(NCc3nccnc3N(C)S(C)(=O)=O)n2)cc1 [defactinib]
How it was run: as §1

[2] = compound: CNc1nc(-c2ccc3c(N)n[nH]c3c2)cc(N2C[C@@H](C(=O)NC3CCCCC3)CC[C@H]2C)n1
How it was run: as §1

encorafenib = compound: COC(=O)N[C@@H](C)CNc1nccc(-c2cn(C(C)C)nc2-c2cc(Cl)cc(NS(C)(=O)=O)c2F)n1 [encorafenib]
How it was run: as §1

[3] = compound: COC(=O)[C@H](CCSC)NC(=O)C1=C(C=C(C=C1)NC[C@H](CS)N)C2=CC=CC=C2
How it was run: as §1

alisertib = compound: COc1cc(Nc2ncc3c(n2)-c2ccc(Cl)cc2C(c2c(F)cccc2OC)=NC3)ccc1C(=O)O [alisertib]
How it was run: as §1

[4] = compound: COc1cc2nc(-c3cc(F)ccc3O)nc(N[C@@H]3CNC[C@H]3C(C)(C)O)c2cc1OC
How it was run: as §1

gefitinib = compound: COc1cc2ncnc(Nc3ccc(F)c(Cl)c3)c2cc1OCCCN1CCOCC1 [gefitinib]
How it was run: as §1

lapatinib = compound: CS(=O)(=O)CCNCc1ccc(-c2ccc3ncnc(Nc4ccc(OCc5cccc(F)c5)c(Cl)c4)c3c2)o1 [lapatinib]
How it was run: as §1

pictilisib = compound: CS(=O)(=O)N1CCN(Cc2cc3nc(-c4cccc5[nH]ncc45)nc(N4CCOCC4)c3s2)CC1 [pictilisib]
How it was run: as §1

crizotinib = compound: C[C@@H](Oc1cc(-c2cnn(C3CCNCC3)c2)cnc1N)c1c(Cl)ccc(F)c1Cl [crizotinib]
How it was run: as §1

[5] = compound: C[C@H](C1=CC=C(C=C1)C(=O)NC2=C3C=CNC3=NC=C2)N
How it was run: as §1

duvelisib = compound: C[C@H](Nc1ncnc2nc[nH]c12)c1cc2cccc(Cl)c2c(=O)n1-c1ccccc1 [duvelisib]
How it was run: as §1

gandotinib = compound: Cc1cc(Nc2cc(CN3CCOCC3)c3nc(C)c(Cc4ccc(Cl)cc4F)n3n2)n[nH]1 [gandotinib]
How it was run: as §1

tozasertib = compound: Cc1cc(Nc2cc(N3CCN(C)CC3)nc(Sc3ccc(NC(=O)C4CC4)cc3)n2)n[nH]1 [tozasertib]
How it was run: as §1

doramapimod = compound: Cc1ccc(-n2nc(C(C)(C)C)cc2NC(=O)Nc2ccc(OCCN3CCOCC3)c3ccccc23)cc1 [doramapimod]
How it was run: as §1

bafetinib = compound: Cc1ccc(NC(=O)c2ccc(CN3CC[C@H](N(C)C)C3)c(C(F)(F)F)c2)cc1Nc1nccc(-c2cncnc2)n1 [bafetinib]
How it was run: as §1

[6] = compound: Cc1cccc(CC(=O)N2CCc3c2ccc(-c2cn(C)c4ncnc(N)c24)c3F)n1
How it was run: as §1

Measured: log2 fold change

PHACTR4 isoform 2 (UniProt Q8IZ21)
inactive: alvocidib 0.209 | Tubastatin A 0.016 | [1] -0.024 | defactinib 0.012 | [2] 0.1 | encorafenib -0.01 | [3] -0.016 | alisertib -0.019 | [4] 0.004 | gefitinib -0.022 | lapatinib -0.015 | pictilisib -0.014 | crizotinib -0.005 | duvelisib 0 | gandotinib -0.121 | tozasertib -0.03 | doramapimod -0.003 | bafetinib 0.022 | [6] -0.196
active: [5] 0.764

PRC1 (UniProt O43663)
inactive: alvocidib 0.002 | Tubastatin A -0.157 | [1] 0.043 | defactinib -0.012 | [2] 0.012 | encorafenib 0.031 | alisertib 0.045 | [4] -0.032 | gefitinib 0.049 | lapatinib -0.014 | pictilisib -0.007 | crizotinib -0.109 | [5] 0.023 | duvelisib 0.059 | gandotinib -0.003 | tozasertib 0.017 | doramapimod 0.004 | bafetinib -0.079 | [6] 0.025
active: [3] 0.255

PLEKHA5 isoform 6 (UniProt Q9HAU0)
inactive: alvocidib -0.11 | Tubastatin A -0.074 | [1] 0.02 | defactinib 0.065 | [2] 0.006 | encorafenib -0.016 | [3] 0.054 | alisertib 0.035 | [4] -0.03 | gefitinib -0.039 | lapatinib 0.003 | pictilisib -0.054 | crizotinib 0.006 | [5] -0.033 | duvelisib -0.032 | gandotinib 0.093 | tozasertib 0.002 | doramapimod -0.028 | bafetinib -0.061 | [6] 0.002

POLA1 (UniProt P09884)
inactive: alvocidib -0.01 | Tubastatin A -0.031 | [1] 0.037 | defactinib 0.016 | [2] -0.004 | encorafenib 0.022 | [3] 0.061 | alisertib -0.013 | [4] 0.014 | gefitinib 0.008 | lapatinib -0.022 | pictilisib -0.044 | crizotinib -0.03 | [5] -0.011 | duvelisib 0.009 | gandotinib -0.016 | tozasertib 0.003 | doramapimod 0.01 | bafetinib -0.057 | [6] 0.004

PRMT5 (UniProt O14744)
UniProt O14744, sequence (O14744 whole entry, looked up): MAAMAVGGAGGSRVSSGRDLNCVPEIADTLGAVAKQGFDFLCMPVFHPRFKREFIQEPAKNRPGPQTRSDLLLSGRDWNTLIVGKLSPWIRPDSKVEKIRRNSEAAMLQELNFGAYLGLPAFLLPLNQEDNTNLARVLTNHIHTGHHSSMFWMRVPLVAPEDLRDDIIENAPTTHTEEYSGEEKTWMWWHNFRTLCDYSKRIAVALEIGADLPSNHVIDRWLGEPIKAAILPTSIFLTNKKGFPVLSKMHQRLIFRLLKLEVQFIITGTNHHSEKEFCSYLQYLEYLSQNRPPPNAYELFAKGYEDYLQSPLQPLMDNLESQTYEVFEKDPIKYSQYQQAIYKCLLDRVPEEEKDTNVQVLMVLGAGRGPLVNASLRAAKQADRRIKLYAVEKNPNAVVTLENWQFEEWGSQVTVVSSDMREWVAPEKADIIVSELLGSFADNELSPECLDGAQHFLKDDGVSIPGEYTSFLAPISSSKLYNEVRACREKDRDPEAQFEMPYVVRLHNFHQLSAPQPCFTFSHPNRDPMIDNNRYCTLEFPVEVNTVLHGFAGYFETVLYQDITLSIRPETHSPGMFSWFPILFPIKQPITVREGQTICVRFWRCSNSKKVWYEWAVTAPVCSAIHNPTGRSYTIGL
active: alvocidib 0.318
inactive: Tubastatin A -0.009 | [1] 0.008 | defactinib -0.019 | [2] 0.013 | encorafenib -0.015 | [3] -0.099 | alisertib 0 | [4] 0.011 | gefitinib -0.023 | lapatinib -0.029 | pictilisib -0.012 | crizotinib 0 | [5] -0.02 | duvelisib 0.158 | gandotinib 0.011 | tozasertib 0.017 | doramapimod -0.004 | bafetinib -0.021 | [6] -0.008

PDE4DIP isoform 4 (UniProt Q5VU43)
UniProt Q5VU43, sequence (Q5VU43 whole entry, looked up): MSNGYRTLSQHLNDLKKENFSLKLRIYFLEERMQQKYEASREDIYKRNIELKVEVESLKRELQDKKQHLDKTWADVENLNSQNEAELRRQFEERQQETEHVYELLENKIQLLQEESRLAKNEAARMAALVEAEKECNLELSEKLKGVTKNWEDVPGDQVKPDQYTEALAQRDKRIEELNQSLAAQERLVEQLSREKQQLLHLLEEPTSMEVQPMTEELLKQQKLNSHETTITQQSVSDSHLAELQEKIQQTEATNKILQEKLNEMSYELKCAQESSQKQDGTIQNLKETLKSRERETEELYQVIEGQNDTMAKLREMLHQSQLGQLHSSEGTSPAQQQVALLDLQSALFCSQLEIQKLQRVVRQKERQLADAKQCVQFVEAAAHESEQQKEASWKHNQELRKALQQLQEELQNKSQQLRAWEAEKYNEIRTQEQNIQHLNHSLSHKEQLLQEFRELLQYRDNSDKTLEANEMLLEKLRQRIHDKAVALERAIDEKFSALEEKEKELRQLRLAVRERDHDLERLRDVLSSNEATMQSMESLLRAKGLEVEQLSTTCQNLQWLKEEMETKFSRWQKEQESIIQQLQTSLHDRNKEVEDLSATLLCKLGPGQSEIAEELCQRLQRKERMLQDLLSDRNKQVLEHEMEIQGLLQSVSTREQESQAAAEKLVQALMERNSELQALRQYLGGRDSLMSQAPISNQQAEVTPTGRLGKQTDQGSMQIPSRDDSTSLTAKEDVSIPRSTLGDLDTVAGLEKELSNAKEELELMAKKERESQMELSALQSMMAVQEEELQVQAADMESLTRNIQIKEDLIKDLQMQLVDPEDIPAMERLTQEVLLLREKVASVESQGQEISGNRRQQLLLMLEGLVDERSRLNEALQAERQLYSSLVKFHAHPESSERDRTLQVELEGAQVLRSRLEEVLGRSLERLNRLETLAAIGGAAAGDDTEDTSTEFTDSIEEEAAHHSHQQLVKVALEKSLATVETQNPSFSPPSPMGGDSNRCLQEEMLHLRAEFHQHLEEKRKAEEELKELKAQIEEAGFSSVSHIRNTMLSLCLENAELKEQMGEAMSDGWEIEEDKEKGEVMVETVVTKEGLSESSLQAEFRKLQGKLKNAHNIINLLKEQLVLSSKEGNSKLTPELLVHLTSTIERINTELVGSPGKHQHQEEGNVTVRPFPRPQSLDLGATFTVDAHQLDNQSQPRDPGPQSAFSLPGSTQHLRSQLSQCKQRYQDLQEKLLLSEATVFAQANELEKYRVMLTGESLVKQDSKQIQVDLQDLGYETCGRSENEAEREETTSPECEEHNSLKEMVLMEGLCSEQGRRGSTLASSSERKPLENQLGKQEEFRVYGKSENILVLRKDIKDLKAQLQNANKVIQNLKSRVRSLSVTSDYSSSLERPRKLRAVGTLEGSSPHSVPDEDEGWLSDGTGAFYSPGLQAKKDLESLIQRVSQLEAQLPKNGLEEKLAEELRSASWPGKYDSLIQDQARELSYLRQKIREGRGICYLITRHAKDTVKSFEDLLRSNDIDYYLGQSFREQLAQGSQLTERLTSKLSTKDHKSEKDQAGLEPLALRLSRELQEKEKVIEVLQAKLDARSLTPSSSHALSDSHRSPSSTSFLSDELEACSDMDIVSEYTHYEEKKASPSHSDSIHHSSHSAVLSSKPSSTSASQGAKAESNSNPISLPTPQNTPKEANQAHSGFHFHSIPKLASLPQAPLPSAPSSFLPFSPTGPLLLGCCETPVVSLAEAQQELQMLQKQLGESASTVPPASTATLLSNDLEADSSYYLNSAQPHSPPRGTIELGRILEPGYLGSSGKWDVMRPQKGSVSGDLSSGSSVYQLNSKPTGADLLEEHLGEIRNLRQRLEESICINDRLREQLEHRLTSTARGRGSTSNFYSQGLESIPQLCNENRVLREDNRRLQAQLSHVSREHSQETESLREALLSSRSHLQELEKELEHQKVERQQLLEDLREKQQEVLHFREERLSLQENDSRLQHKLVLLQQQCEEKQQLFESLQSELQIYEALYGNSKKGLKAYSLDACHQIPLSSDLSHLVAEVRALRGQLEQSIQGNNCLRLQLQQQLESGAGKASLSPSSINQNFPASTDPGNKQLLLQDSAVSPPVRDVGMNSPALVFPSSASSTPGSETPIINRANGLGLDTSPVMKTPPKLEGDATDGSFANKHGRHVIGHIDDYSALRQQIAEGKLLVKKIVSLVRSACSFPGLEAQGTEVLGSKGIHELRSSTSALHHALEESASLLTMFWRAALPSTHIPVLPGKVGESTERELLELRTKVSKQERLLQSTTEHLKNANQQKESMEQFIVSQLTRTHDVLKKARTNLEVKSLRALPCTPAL
inactive: alvocidib -0.038 | Tubastatin A 0.004 | [1] -0.003 | defactinib -0.018 | [2] 0.036 | encorafenib 0.006 | [3] 0.004 | alisertib 0.023 | [4] -0.007 | gefitinib -0.059 | lapatinib -0.003 | pictilisib -0.076 | crizotinib -0.048 | [5] -0.069 | duvelisib -0.017 | gandotinib 0.116 | tozasertib -0.005 | doramapimod 0 | bafetinib -0.073 | [6] 0.05

PELO (UniProt Q9BRX2)
active: [5] 0.369
inactive: alvocidib 0.149 | Tubastatin A -0.086 | [1] 0.026 | defactinib -0.022 | [2] -0.043 | encorafenib 0.056 | [3] 0.084 | alisertib 0.008 | [4] 0.006 | gefitinib 0.006 | lapatinib 0.036 | pictilisib 0.001 | crizotinib -0.064 | duvelisib -0.039 | gandotinib -0.202 | tozasertib 0.022 | doramapimod 0.019 | bafetinib -0.054 | [6] -0.175

PPP2CA (UniProt P67775)
inactive: alvocidib -0.062 | Tubastatin A -0.018 | [1] 0.026 | defactinib -0.064 | [2] -0.019 | encorafenib 0.128 | alisertib -0.016 | [4] -0.013 | gefitinib -0.009 | lapatinib -0.028 | pictilisib -0.001 | crizotinib 0.159 | [5] 0.051 | duvelisib -0.024 | gandotinib -0.022 | tozasertib -0.116 | doramapimod -0.049 | bafetinib 0.053 | [6] 0.03
active: [3] -0.374

PIK3R2 (UniProt O00459)
UniProt O00459, sequence (O00459 whole entry, looked up): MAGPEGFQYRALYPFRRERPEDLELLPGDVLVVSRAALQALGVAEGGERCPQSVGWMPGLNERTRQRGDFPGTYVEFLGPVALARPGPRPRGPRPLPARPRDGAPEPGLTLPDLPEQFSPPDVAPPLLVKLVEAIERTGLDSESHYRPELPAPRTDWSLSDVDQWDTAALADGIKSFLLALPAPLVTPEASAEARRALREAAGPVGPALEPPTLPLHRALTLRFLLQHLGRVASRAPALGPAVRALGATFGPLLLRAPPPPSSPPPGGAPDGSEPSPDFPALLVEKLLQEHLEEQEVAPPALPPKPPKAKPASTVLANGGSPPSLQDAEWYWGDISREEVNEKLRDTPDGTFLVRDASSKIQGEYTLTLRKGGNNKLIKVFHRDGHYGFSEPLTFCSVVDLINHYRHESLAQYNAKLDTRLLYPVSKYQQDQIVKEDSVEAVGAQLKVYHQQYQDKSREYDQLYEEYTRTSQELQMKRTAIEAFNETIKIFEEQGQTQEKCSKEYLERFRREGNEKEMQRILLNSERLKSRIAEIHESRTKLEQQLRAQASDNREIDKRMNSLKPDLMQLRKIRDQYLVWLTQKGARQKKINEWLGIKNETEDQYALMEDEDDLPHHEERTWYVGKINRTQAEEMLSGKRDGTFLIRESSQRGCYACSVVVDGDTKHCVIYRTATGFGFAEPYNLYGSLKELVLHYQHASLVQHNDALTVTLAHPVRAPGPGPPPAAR
active: pictilisib 0.318 | duvelisib 0.322
inactive: alvocidib 0.023 | Tubastatin A -0.086 | [1] 0.027 | defactinib 0.017 | [2] -0.009 | encorafenib 0.009 | [3] -0.225 | alisertib 0.008 | [4] 0.02 | gefitinib -0.052 | lapatinib -0.009 | crizotinib -0.018 | [5] 0.009 | gandotinib 0.043 | tozasertib 0.009 | doramapimod 0.014 | bafetinib -0.004 | [6] -0.016

PUF60 (UniProt Q9UHX1)
inactive: alvocidib 0.003 | Tubastatin A 0.019 | [1] -0.02 | defactinib -0.012 | [2] 0.008 | encorafenib -0.013 | [3] 0.019 | alisertib 0.005 | [4] -0.009 | gefitinib -0.022 | lapatinib 0 | pictilisib -0.037 | crizotinib 0.036 | [5] 0.092 | duvelisib -0.01 | gandotinib -0.05 | tozasertib -0.017 | doramapimod -0.012 | bafetinib 0.012 | [6] -0.058

PWP2 (UniProt Q15269)
inactive: alvocidib -0.014 | Tubastatin A -0.073 | [1] 0.027 | defactinib 0.042 | [2] 0.061 | encorafenib 0.035 | [3] -0.033 | alisertib 0.004 | [4] -0.007 | gefitinib -0.057 | lapatinib -0.017 | pictilisib -0.012 | crizotinib 0.001 | [5] -0.016 | duvelisib 0.005 | gandotinib -0.075 | tozasertib -0.013 | doramapimod -0.017 | bafetinib -0.023 | [6] 0.029

PGRMC1 (UniProt O00264)
UniProt O00264, sequence (O00264 whole entry, looked up): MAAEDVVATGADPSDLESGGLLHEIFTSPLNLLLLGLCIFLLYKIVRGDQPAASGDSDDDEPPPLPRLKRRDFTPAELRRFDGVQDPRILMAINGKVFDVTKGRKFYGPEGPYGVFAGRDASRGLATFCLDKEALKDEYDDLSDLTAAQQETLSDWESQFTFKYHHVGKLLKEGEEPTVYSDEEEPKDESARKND
inactive: alvocidib -0.026 | Tubastatin A 0.01 | [1] -0.022 | defactinib 0.02 | [2] -0.014 | encorafenib 0.006 | alisertib 0.006 | [4] 0.006 | gefitinib 0.03 | lapatinib 0.001 | pictilisib -0.023 | crizotinib 0.057 | [5] -0.011 | duvelisib -0.024 | gandotinib 0.047 | tozasertib 0.035 | doramapimod -0.052 | bafetinib 0.004 | [6] 0.018
active: [3] -0.258

PCBD2 (UniProt Q9H0N5)
UniProt Q9H0N5, sequence (Q9H0N5 whole entry, looked up): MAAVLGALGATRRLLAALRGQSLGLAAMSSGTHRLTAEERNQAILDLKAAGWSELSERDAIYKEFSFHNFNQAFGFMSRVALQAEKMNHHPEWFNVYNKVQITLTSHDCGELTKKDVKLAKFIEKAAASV
active: [5] -0.228
inactive: alvocidib -0.124 | Tubastatin A 0.012 | [1] 0.01 | defactinib -0.045 | [2] -0.059 | encorafenib -0.008 | [3] -0.039 | alisertib 0.058 | [4] 0.031 | gefitinib 0.071 | lapatinib -0.014 | pictilisib -0.009 | crizotinib -0.051 | duvelisib 0.028 | gandotinib 0.141 | tozasertib 0.031 | doramapimod 0.008 | bafetinib -0.063 | [6] 0.096

PDCD10 (UniProt Q9BUL8)
UniProt Q9BUL8, sequence (Q9BUL8 whole entry, looked up): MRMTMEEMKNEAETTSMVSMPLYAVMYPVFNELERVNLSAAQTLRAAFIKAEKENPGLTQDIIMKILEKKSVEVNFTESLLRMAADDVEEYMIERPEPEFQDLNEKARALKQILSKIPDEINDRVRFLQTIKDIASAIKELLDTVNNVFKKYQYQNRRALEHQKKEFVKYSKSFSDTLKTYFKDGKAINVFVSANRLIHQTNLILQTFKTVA
active: [5] -0.254
inactive: alvocidib -0.053 | Tubastatin A -0.002 | [1] 0.013 | defactinib 0.029 | [2] -0.005 | encorafenib -0.019 | [3] 0.034 | alisertib 0.01 | [4] 0.05 | gefitinib -0.025 | lapatinib -0.016 | pictilisib -0.014 | crizotinib -0.005 | duvelisib -0.007 | gandotinib 0.112 | tozasertib 0.023 | doramapimod -0.013 | bafetinib -0.033 | [6] 0.031

PFAS (UniProt O15067)
inactive: alvocidib -0.015 | Tubastatin A -0.01 | [1] 0.009 | defactinib 0.022 | [2] 0 | encorafenib -0.004 | [3] 0.119 | alisertib 0.009 | [4] -0.011 | gefitinib -0.009 | lapatinib -0.01 | pictilisib -0.011 | crizotinib -0.067 | [5] -0.011 | duvelisib -0.009 | gandotinib 0.002 | tozasertib -0.008 | doramapimod 0.035 | bafetinib -0.028 | [6] 0.019

PKP3 isoform 2 (UniProt Q9Y446)
UniProt Q9Y446, sequence (Q9Y446 whole entry, looked up): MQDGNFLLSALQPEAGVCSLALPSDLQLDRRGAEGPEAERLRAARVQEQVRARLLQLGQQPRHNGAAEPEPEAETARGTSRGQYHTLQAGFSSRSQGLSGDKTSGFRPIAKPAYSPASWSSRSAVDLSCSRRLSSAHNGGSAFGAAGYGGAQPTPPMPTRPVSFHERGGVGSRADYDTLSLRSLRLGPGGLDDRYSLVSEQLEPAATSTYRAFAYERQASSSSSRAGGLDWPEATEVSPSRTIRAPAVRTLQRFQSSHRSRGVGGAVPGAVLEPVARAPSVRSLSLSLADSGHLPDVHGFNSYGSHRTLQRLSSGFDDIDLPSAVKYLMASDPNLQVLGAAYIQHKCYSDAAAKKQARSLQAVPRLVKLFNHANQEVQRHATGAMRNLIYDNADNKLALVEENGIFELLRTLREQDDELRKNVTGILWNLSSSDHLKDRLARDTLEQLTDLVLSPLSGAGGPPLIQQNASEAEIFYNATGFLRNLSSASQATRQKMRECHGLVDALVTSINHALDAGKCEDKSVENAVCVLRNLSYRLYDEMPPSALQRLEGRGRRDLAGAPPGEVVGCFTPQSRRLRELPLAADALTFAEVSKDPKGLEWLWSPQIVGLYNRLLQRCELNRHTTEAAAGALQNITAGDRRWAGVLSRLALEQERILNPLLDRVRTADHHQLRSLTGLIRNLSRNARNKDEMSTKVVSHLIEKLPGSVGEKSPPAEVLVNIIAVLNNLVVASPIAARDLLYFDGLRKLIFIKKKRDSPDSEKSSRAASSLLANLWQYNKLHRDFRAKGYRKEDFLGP
inactive: alvocidib -0.011 | Tubastatin A -0.126 | [1] 0.067 | defactinib 0.035 | [2] 0.017 | encorafenib 0.098 | [3] 0.095 | alisertib 0.019 | [4] 0.031 | gefitinib -0.018 | lapatinib -0.007 | pictilisib -0.004 | crizotinib 0.043 | [5] -0.024 | duvelisib -0.048 | gandotinib 0.04 | tozasertib -0.039 | doramapimod 0.08 | bafetinib -0.085 | [6] 0.027
